Screening data as filed in PubChem BioAssay.
D1 potentiator: Potentiators of Human D1 Dopamine Receptor: qHTS | D(1A) dopamine receptor (Homo sapiens), P21728 | HEK293 TREx D1 cells, calcium flux, dopamine EC20 potentiation | potentiation, % at 10 µM | actives 0.036% (n = 360,000); in the data active = potentiation above about 30%
Target sequence (P21728 whole entry, looked up): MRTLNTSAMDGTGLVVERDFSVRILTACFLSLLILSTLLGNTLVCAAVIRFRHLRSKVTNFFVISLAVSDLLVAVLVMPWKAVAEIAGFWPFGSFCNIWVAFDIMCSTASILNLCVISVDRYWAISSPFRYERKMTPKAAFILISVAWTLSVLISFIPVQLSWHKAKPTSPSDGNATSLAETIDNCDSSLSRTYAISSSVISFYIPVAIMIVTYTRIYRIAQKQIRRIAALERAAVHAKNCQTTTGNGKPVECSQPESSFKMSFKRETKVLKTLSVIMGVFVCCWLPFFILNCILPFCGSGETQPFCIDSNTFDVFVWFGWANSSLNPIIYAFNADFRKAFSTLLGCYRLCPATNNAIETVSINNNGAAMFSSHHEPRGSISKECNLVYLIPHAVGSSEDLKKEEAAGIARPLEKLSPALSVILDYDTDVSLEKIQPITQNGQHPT
D1 ag: Allosteric Agonists of the Human D1 Dopamine Receptor: qHTS | HEK293 T-REx D1 cells, calcium flux, agonist mode | actives 1% (n = 360,000) | D(1A) dopamine receptor (Homo sapiens), P21728 | activation, % at 2 µM; in the data active = activation above about 30%
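Inducible HEK293 T-REx D1 cells, force-coupled to calcium signalling, were plated at 4000 cells/well with tetracycline and held overnight at 30 C. After no-wash calcium dye loading, compound-evoked calcium rise over 180 s flagged agonists.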
TRHR enhancer-1: qHTS for Small Molecule Agonists and Allosteric Enhancers of Human TRH Receptor: Primary Screen for Enhancers. Thyrotropin-releasing hormone receptor (Homo sapiens), P34981. TRHR cells, fluo-8 calcium fluorescence, EC20 TRH enhancement. enhancement, % at 2 µM. actives 0.66% (n = 360,000); in the data active = enhancement above about 30%
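Enhancer read-out: after compound pinning and an initial kinetic agonist-mode read, an EC20 of TRH (10 nM final) was injected and fluo-8 calcium signal (Ex 480/Em 530) followed at 1 s/cycle for 100 cycles in TRHR-expressing cells.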
D1 antagonist: Antagonist of Human D 1 Dopamine Receptor: qHTS; D(1A) dopamine receptor (Homo sapiens), P21728; HEK293 TREx D1 cells, calcium flux, dopamine EC80; hits give low values; activity change, negative = inhibition, % at 10 µM; actives 3.2% (n = 360,000); in the data active = activity change below about -30%
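Allosteric or orthosteric antagonism assessed as attenuation of the calcium response to EC80 dopamine, added 180 s after compound, in induced HEK293 Trex D1 cells loaded with no-wash calcium dye.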
TRHR agonist-1: qHTS for Small Molecule Agonists and Allosteric Enhancers of Human TRH Receptor: Primary Screen for Agonists. Thyrotropin-releasing hormone receptor (Homo sapiens), P34981. actives 0.18% (n = 360,000). TRHR cells, calcium flux fluo-8, FDSS agonist mode. AID 493084, 2011. activation, % at 2 µM; in the data active = activation above about 30%
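Agonist-mode FDSS calcium read (Ex 480/Em 530, 1 s cycles) in 1536-well TRHR cells with fluo-8 dye, after 10-cycle baseline and 23 nL compound addition; TRH at EC20 (10 nM final) added afterwards for the enhancer phase.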
Epigenetic derep: Quantitative High-Throughput Screen for Regulators of Epigenetic Control. murine LDR cells, GFP reporter derepression, 30 h. Potency, µM (series often up to 53.9 µM), actives largely listed as activators. actives 0.2% (n = 280,000); note: nearly all actives have a fitted effect of over 60% in size
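GFP-positive cell count by laser-scanning cytometry (objects 20–120 um) after 30 h, 37 C compound exposure of murine LDR cells; reporter is CMV-GFP integrated at a silenced locus, inducible by HDAC or DNMT inhibitors.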
TRHR enhancer-2: qHTS for Small Molecule Agonists and Allosteric Enhancers of Human TRH Receptor: Confirmation Screen for Enhancers | shares compounds with TRHR enhancer-1 | TRH receptor cell assay, enhancer confirmation qHTS | activity change, negative = inhibition, % at 46.1 µM | 970 tested, under 10 active | AID 493076, 2011;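 note: compound effect scored on response to added TRH at EC20 of 10 nM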
TRHR agonist-2: qHTS for Small Molecule Agonists and Allosteric Enhancers of Human TRH Receptor: Confirmation Screen for Agonists | shares compounds with TRHR enhancer-1 | TRHR-expressing cells, agonist activation read-out | Potency, µM (titrated, usually from 46.1 µM), hits mostly activators | actives 8% (n = 970); note: nearly all actives have a fitted effect of over 75% in size
Each line names hits and unclear results; the compound was inactive in the other large screens (follow-up assays come after a bar, where shown). Hits are enriched below; roughly 4.6% of the tested compounds scored in any of these assays. Unless noted, calls come from the whole dose curve; as a rule, active = well fitted curve in the direction sought with a large enough effect; inconclusive = small, poorly fitted or top-dose-only effect, or another doubt; inactive = no such curve, though single readings can be large; an effect the other way counts as inactive or inconclusive.

C=CCn1c(C)cc(-c2csc(NC(=O)C3=COCCO3)n2)c1C	TRHR enhancer-1 59 (no result: Epigenetic derep) | TRHR enhancer-2 inactive | TRHR agonist-2 inactive
OCCC1CN(Cc2cccn2-c2nccs2)CCN1C1CCCCC1 (centres undefined)	none
Cc1c(C2(O)C(=O)Nc3ccc(F)cc32)c(=O)n(-c2ccccc2)n1C (centres undefined)	TRHR enhancer-1 50 | TRHR enhancer-2 inactive | TRHR agonist-2 inactive
CCOC(=O)[C@H]1[C@H]2COc3ccc(C)cc3[C@@H]2N2C(=O)c3cc(F)ccc3NC(=O)[C@@]12C	none (no result: Epigenetic derep)
Cc1c(C)c2cc3c(C)coc3cc2oc1=O	TRHR enhancer-1 41 (no result: Epigenetic derep) | TRHR enhancer-2 inactive | TRHR agonist-2 inactive
Cc1cc(-c2nc3ncccc3o2)ccc1NC(=O)COc1cc(C)c(Cl)c(C)c1	none
O=S(=O)(NCC(c1ccco1)S(=O)(=O)c1cccs1)c1ccc(Cl)cc1 (centres undefined)	none (no result: D1 antagonist)
COCCC(=O)N1CCC(Oc2ccc(C(=O)N3C[C@@H](C)O[C@@H](C)C3)cc2)CC1	none (no result: Epigenetic derep)
Cn1c(=O)c(Oc2ccc(Cl)cc2)c(O)c2ccccc21	none
O=[N+]([O-])c1ccc2[nH]c(O)c(N=Nc3ccc(F)cc3)c2c1	none (no result: Epigenetic derep)
CCOC(=O)c1c(NC(=O)COC)sc(C(C)=O)c1C	TRHR agonist-1 33 | TRHR enhancer-2 inactive | TRHR agonist-2 inactive
Cc1ccc(C)c(NC(=O)C[n+]2ccccc2)c1	TRHR enhancer-1 65 (no result: Epigenetic derep) | TRHR enhancer-2 inactive | TRHR agonist-2 inactive
CC1(C)Cc2cccc(C(=O)Nc3ccncc3)c2O1	none
CCc1ccc(S(=O)(=O)/N=C2\C=C(NS(=O)(=O)c3ccccc3)C(=O)c3ccccc32)cc1	TRHR enhancer-1 49 (no result: Epigenetic derep) | TRHR enhancer-2 inactive | TRHR agonist-2 inactive
COc1ccc2oc(=O)c(C(=O)NC3CCCCCC3)cc2c1	TRHR enhancer-1 51 (no result: Epigenetic derep) | TRHR enhancer-2 inactive | TRHR agonist-2 inactive
COCCNC(=O)c1cc2c(=O)n3cccc(C)c3nc2n1C	TRHR enhancer-1 41 | TRHR enhancer-2 inconclusive | TRHR agonist-2 inactive
Cc1cc(C)c(NC(=O)CSc2nc(=O)n(Cc3ccncc3)c3c2CCC3)c(C)c1	none (no result: D1 antagonist)
Cc1cc(C)cc(NC(=O)C2CCC(CNS(=O)(=O)c3ccc4c(c3)C(C)(C)C(=O)N4C)CC2)c1 (centres undefined)	none
Cc1ccc(C)c(N2CCN(C(=O)c3cc(S(=O)(=O)N4CCCC4)c[nH]3)CC2)c1	none
O=S(=O)(c1ccc2c(c1)OCCO2)N1CCN(S(=O)(=O)c2cccs2)CC1	none (no result: Epigenetic derep)
O=C(CSc1nc2ccccc2[nH]1)Nc1ccc(F)cc1	none (no result: D1 potentiator)
COc1cc(/C=C2\SC(=S)N(NS(=O)(=O)c3ccc(C)cc3)C2=O)ccc1O	D1 ag 82, TRHR agonist-1 36 | TRHR enhancer-2 inactive | TRHR agonist-2 inconclusive
COC(=O)c1c(NC(=O)C2c3ccccc3Oc3ccccc32)sc2c1CCC(C(C)(C)C)C2 (centres undefined)	none
COc1cc(-c2nc(-c3ccccc3)c(-c3ccc(F)cc3)[nH]2)cc2c1OCO2	none
CN1C[C@@H]2C(c3ccc(C(F)(F)F)cc3)C3(c4ccccc4)CC2(C3)[C@H]1c1ccccc1 (some centres undefined)	none
COc1ccccc1NC(=O)COC(=O)c1c[nH]c2ccccc12	none (no result: Epigenetic derep)
CCC(C(=O)NCc1cccnc1)c1ccccc1 (centres undefined)	TRHR enhancer-1 42 | TRHR enhancer-2 inactive | TRHR agonist-2 inactive
Cc1c(C(=O)Nc2cccc(C(F)(F)F)c2)oc2ccc3c(c12)C(=O)CC(C)(C)O3	none
CCN(CC)S(=O)(=O)c1ccc(C(=O)N(c2ccc(C)cc2)C2C=CS(=O)(=O)C2)cc1 (centres undefined)	TRHR enhancer-1 42 | TRHR enhancer-2 inactive | TRHR agonist-2 inactive
Cc1cc(C(=O)NCCN2CCOCC2)ccc1[N+](=O)[O-]	TRHR enhancer-1 45 | TRHR enhancer-2 inactive | TRHR agonist-2 inactive
CN1CCS/C1=C\C=C1/SC(=S)N(CC(=O)O)C1=O	D1 ag 129 | TRHR enhancer-2 inactive | TRHR agonist-2 21µM
Cn1nc(C(=O)Nc2nc3ccc(S(C)(=O)=O)cc3s2)ccc1=O	TRHR enhancer-1 45 (no result: D1 antagonist) | TRHR enhancer-2 inactive | TRHR agonist-2 inactive
O=C(CC1(O)C(=O)N(CCc2ccccc2)c2ccc(Br)cc21)c1ccccc1O (centres undefined)	Epigenetic derep inconclusive
O=c1c2c(-c3ccccc3)csc2ncn1/N=C/c1cccc([N+](=O)[O-])c1O	none
CN(C)CCCNc1oc(-c2ccccc2Cl)nc1S(=O)(=O)c1ccc(F)cc1	TRHR enhancer-1 57 (no result: Epigenetic derep) | TRHR enhancer-2 inconclusive | TRHR agonist-2 inconclusive
CC1=C(C(=O)Nc2cccnc2)C(c2ccccc2)n2nc(SCc3ccccc3)nc2N1 (centres undefined)	none
Clc1ccc(Nc2nc(-c3ccccc3)c3cc(Cl)ccc3n2)cc1	none
N#CC1=C(N)SC(N)=C(C#N)C1c1ccc(C(F)(F)F)cc1	none
CC(C)c1ccccc1N=C1SCCN1C1CCS(=O)(=O)C1 (centres undefined)	TRHR enhancer-1 70 | TRHR enhancer-2 inactive | TRHR agonist-2 inconclusive
O=C(O)c1cccc(CSc2nc(-c3ccc(Cl)cc3)cc(C(F)(F)F)n2)c1	TRHR enhancer-1 42, D1 antagonist -37 | TRHR enhancer-2 inactive | TRHR agonist-2 inconclusive
O=C(NCc1ccc(F)cc1)c1nnc(Cc2cccc(F)c2)o1	none
Cc1ccn2c(Nc3ccc(C(C)C)cc3)c(-c3cccs3)nc2c1	none
Oc1oc(-c2cccc3ccccc23)nc1/C=N/c1nccs1	D1 ag 44, TRHR agonist-1 34 | TRHR enhancer-2 inactive | TRHR agonist-2 inconclusive
CCc1nnc(NC(=O)CCC(=O)N2CCN(Cc3cc(Cl)ccc3OC)CC2)s1	TRHR enhancer-1 64 | TRHR enhancer-2 inactive | TRHR agonist-2 inactive
